# Data from PubChem BioAssay AID1159580 (chemical genetic matrix, 2015).
# Screen size: about 5,500 compounds; about 2,000 (36%) were called active. Roughly 18% stayed inconclusive and do not appear here. This is one part of the list. Values without a mark were called inactive. Cut-off read from the data, not from the text of the source: active = normalized growth mostly below about 0.91 (no sharp cut-off); inconclusive = no clear call, values can overlap the other calls; inactive = mostly above about 0.92.
# Experiment: chemical genetic growth profiling, strain panel (AID 1159580);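 note: tested at 20 µM; growth read once vehicle control cultures reached saturation at 30 °C; 1 = growth at the plate median or of vehicle wells; lower values mean less growth of the strain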
# Conditions: growth OD
smiles,measurement,setting,value
O=c1c(-c2cc(O)c(O)c(O)c2)coc2cc(O)c(O)c(O)c12,normalized growth,"S. cerevisiae deletion strains, locus YJL187C, strain SWE1, hits give low values",0.975
same,normalized growth,"S. cerevisiae deletion strains, locus YJR043C, strain POL32, hits give low values",0.752 (active)
same,normalized growth,"S. cerevisiae deletion strains, locus YJR075W, strain HOC1, hits give low values",0.929
same,normalized growth,"S. cerevisiae deletion strains, locus YKL009W, strain mrt4, hits give low values",1.07
same,normalized growth,"S. cerevisiae deletion strains, locus YKL068W, hits give low values",1.01
same,normalized growth,"S. cerevisiae deletion strains, locus YKL085W, strain MDH1 (second series), hits give low values",1.02
same,normalized growth,"S. cerevisiae deletion strains, locus YKL085W, strain MDH1, hits give low values",1.02
same,normalized growth,"S. cerevisiae deletion strains, locus YKL160W, strain elf1, hits give low values",0.952
same,normalized growth,"S. cerevisiae deletion strains, locus YKL190W, strain CNB1, hits give low values",0.86 (active)
same,normalized growth,"S. cerevisiae deletion strains, locus YKR001C, strain vps1, hits give low values",0.987
same,normalized growth,"S. cerevisiae deletion strains, locus YKR026C, strain gcn3, hits give low values",0.995
same,normalized growth,"S. cerevisiae deletion strains, locus YKR091W, strain srl3, hits give low values",1.02
same,normalized growth,"S. cerevisiae deletion strains, locus YLL001W, strain dnm1, hits give low values",0.965
same,normalized growth,"S. cerevisiae deletion strains, locus YLL026W, hits give low values",1.01
same,normalized growth,"S. cerevisiae deletion strains, locus YLL041C, strain sdh2, hits give low values",1
same,normalized growth,"S. cerevisiae deletion strains, locus YLR027C, strain aat2, hits give low values",0.974
same,normalized growth,"S. cerevisiae deletion strains, locus YLR039C, strain RIC1, hits give low values",0.626 (active)
same,normalized growth,"S. cerevisiae deletion strains, locus YLR058C, strain SHM2, hits give low values",0.377 (active)
same,normalized growth,"S. cerevisiae deletion strains, locus YLR102C, strain apc9, hits give low values",1
same,normalized growth,"S. cerevisiae deletion strains, locus YLR221C, strain rsa3, hits give low values",0.981
same,normalized growth,"S. cerevisiae deletion strains, locus YLR258W, strain gsy2, hits give low values",0.988
same,normalized growth,"S. cerevisiae deletion strains, locus YLR262C, strain YPT6 (second series), hits give low values",0.889
same,normalized growth,"S. cerevisiae deletion strains, locus YLR262C, strain YPT6, hits give low values",0.758
same,normalized growth,"S. cerevisiae deletion strains, locus YLR268W, strain sec22, hits give low values",0.898
same,normalized growth,"S. cerevisiae deletion strains, locus YLR320W, strain mms22, hits give low values",0.941
same,normalized growth,"S. cerevisiae deletion strains, locus YLR330W, strain CHS5, hits give low values",0.93
same,normalized growth,"S. cerevisiae deletion strains, locus YLR342W, strain FKS1 (second series), hits give low values",0.648 (active)
same,normalized growth,"S. cerevisiae deletion strains, locus YLR342W, strain FKS1, hits give low values",0.954
same,normalized growth,"S. cerevisiae deletion strains, locus YLR357W, strain rsc2, hits give low values",0.753 (active)
same,normalized growth,"S. cerevisiae deletion strains, locus YLR370C, strain arc18, hits give low values",0.911
same,normalized growth,"S. cerevisiae deletion strains, locus YLR371W, strain rom2, hits give low values",0.885 (active)
same,normalized growth,"S. cerevisiae deletion strains, locus YLR384C, strain iki3, hits give low values",1
same,normalized growth,"S. cerevisiae deletion strains, locus YLR418C, strain cdc73, hits give low values",0.797 (active)
same,normalized growth,"S. cerevisiae deletion strains, locus YML016C, strain PPZ1, hits give low values",0.853 (active)
same,normalized growth,"S. cerevisiae deletion strains, locus YML032C, strain rad52, hits give low values",0.905 (active)
same,normalized growth,"S. cerevisiae deletion strains, locus YML120C, strain ndi1, hits give low values",0.747 (active)
same,normalized growth,"S. cerevisiae deletion strains, locus YML124C, strain tub3, hits give low values",0.99
same,normalized growth,"S. cerevisiae deletion strains, locus YMR058W, strain fet3, hits give low values",0.761 (active)
same,normalized growth,"S. cerevisiae deletion strains, locus YMR078C, strain ctf18, hits give low values",0.994
same,normalized growth,"S. cerevisiae deletion strains, locus YMR125W, strain sto1, hits give low values",1.06
same,normalized growth,"S. cerevisiae deletion strains, locus YMR129W, hits give low values",1.03
same,normalized growth,"S. cerevisiae deletion strains, locus YMR205C, strain PFK2, hits give low values",0.961
same,normalized growth,"S. cerevisiae deletion strains, locus YMR223W, strain ubp8, hits give low values",0.94
same,normalized growth,"S. cerevisiae deletion strains, locus YMR231W, strain pep5, hits give low values",0.821 (active)
same,normalized growth,"S. cerevisiae deletion strains, locus YMR307W, strain GAS1, hits give low values",0.638
same,normalized growth,"S. cerevisiae deletion strains, locus YNL067W, strain RPL9B, hits give low values",0.841 (active)
same,normalized growth,"S. cerevisiae deletion strains, locus YNL071W, strain lat1, hits give low values",1.01
same,normalized growth,"S. cerevisiae deletion strains, locus YNL153C, strain GIM3, hits give low values",0.582 (active)
same,normalized growth,"S. cerevisiae deletion strains, locus YNL209W, strain ssb2, hits give low values",0.804 (active)
same,normalized growth,"S. cerevisiae deletion strains, locus YNL233W, strain BNI4, hits give low values",0.876
same,normalized growth,"S. cerevisiae deletion strains, locus YNL248C, strain rpa49, hits give low values",0.935
same,normalized growth,"S. cerevisiae deletion strains, locus YNL250W, strain rad50, hits give low values",0.998
same,normalized growth,"S. cerevisiae deletion strains, locus YNL271C, strain bni1, hits give low values",0.986
same,normalized growth,"S. cerevisiae deletion strains, locus YNL298W, strain CLA4, hits give low values",0.974
same,normalized growth,"S. cerevisiae deletion strains, locus YNL307C, strain MCK1, hits give low values",0.986
same,normalized growth,"S. cerevisiae deletion strains, locus YNL322C, strain KRE1 (second series), hits give low values",1.01
same,normalized growth,"S. cerevisiae deletion strains, locus YNR049C, strain mso1, hits give low values",1.01
same,normalized growth,"S. cerevisiae deletion strains, locus YNR052C, strain pop2, hits give low values",0.695 (active)
same,normalized growth,"S. cerevisiae deletion strains, locus YOL012C, strain htz1",0.414
same,normalized growth,"S. cerevisiae deletion strains, locus YOL147C, strain pex11, hits give low values",0.865 (active)
same,normalized growth,"S. cerevisiae deletion strains, locus YOR001W, strain rrp6, hits give low values",0.949
same,normalized growth,"S. cerevisiae deletion strains, locus YOR061W, strain CKA2, hits give low values",0.87 (active)
same,normalized growth,"S. cerevisiae deletion strains, locus YOR069W, strain VPS5, hits give low values",0.926 (active)
same,normalized growth,"S. cerevisiae deletion strains, locus YOR070C, strain gyp1, hits give low values",0.978
same,normalized growth,"S. cerevisiae deletion strains, locus YOR080W, strain dia2, hits give low values",0.975
same,normalized growth,"S. cerevisiae deletion strains, locus YOR083W, strain WHI5, hits give low values",0.903
same,normalized growth,"S. cerevisiae deletion strains, locus YOR106W, strain vam3, hits give low values",0.686 (active)
same,normalized growth,"S. cerevisiae deletion strains, locus YOR136W, strain idh2, hits give low values",0.987
same,normalized growth,"S. cerevisiae deletion strains, locus YOR144C, strain elg1, hits give low values",0.915 (active)
same,normalized growth,"S. cerevisiae deletion strains, locus YOR184W, strain ser1, hits give low values",0.88
same,normalized growth,"S. cerevisiae deletion strains, locus YOR265W, strain rbl2, hits give low values",1
same,normalized growth,"S. cerevisiae deletion strains, locus YOR270C, strain vph1, hits give low values",0.572 (active)
same,normalized growth,"S. cerevisiae deletion strains, locus YOR290C, strain snf2, hits give low values",0.344 (active)
same,normalized growth,"S. cerevisiae deletion strains, locus YOR316C, strain cot1, hits give low values",1
same,normalized growth,"S. cerevisiae deletion strains, locus YPL051W, strain arl3, hits give low values",0.817 (active)
same,normalized growth,"S. cerevisiae deletion strains, locus YPL055C, strain LGE1, hits give low values",0.783
same,normalized growth,"S. cerevisiae deletion strains, locus YPL078C, strain atp4, hits give low values",0.856 (active)
same,normalized growth,"S. cerevisiae deletion strains, locus YPL106C, strain sse1, hits give low values",0.91
same,normalized growth,"S. cerevisiae deletion strains, locus YPL240C, strain hsp82, hits give low values",0.988
same,normalized growth,"S. cerevisiae deletion strains, locus YPL241C, strain CIN2, hits give low values",0.948
same,normalized growth,"S. cerevisiae deletion strains, locus YPR119W, strain clb2, hits give low values",1.02
same,normalized growth,"S. cerevisiae deletion strains, locus YPR141C, strain kar3, hits give low values",1
same,normalized growth,"S. cerevisiae deletion strains, locus YPR163C, strain tif3, hits give low values",0.998
same,normalized growth,"S. cerevisiae deletion strains, locus YPR167C, strain met16, hits give low values",1.01
same,normalized growth,"S. cerevisiae deletion strains, strain wtn01, hits give low values",0.934
same,normalized growth,"S. cerevisiae strains, strain wild type, hits give low values",0.78 (active)
